# Hits are enriched below; roughly 11% of the tested compounds scored in any of these assays.
# PI5P4Ka inh: blocks human PI5P4K alpha kinase activity; max response, %; PI5P4Kalpha enzyme, ADP-Glo luminescence, 60 min; stronger effect = lower value; 1.2% of 330,000 active; active = max response of -50% or lower; inconclusive = between -30% and -50%; inactive = -30% or higher; note: value at the top dose of about 77 µM; % is set by controls: 0 for no effect and ±100 for the full control effect
# Target sequence (P48426 whole entry, looked up): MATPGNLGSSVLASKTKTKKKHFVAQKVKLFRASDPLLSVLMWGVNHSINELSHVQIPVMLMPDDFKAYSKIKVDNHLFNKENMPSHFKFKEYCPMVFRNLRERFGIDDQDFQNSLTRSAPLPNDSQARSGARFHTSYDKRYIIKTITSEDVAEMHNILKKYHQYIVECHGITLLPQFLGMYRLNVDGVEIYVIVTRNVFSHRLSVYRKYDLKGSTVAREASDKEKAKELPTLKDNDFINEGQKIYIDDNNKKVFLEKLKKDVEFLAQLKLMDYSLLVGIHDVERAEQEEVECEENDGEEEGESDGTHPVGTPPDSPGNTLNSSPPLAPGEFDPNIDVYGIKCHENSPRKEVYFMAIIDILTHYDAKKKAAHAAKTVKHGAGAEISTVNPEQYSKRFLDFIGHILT
#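 Quantitative HTS of the MLSMR library against PI5P4Kalpha with substrate. ATP added last at 5 microM final; room temperature, 60 minutes. Remaining ATP depleted, ADP converted and read as luminescence.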
# L3MBTL1 inh: inhibitors of human L3MBTL1 | Q9Y468 | AlphaScreen L3MBTL1–H3K9me1 peptide binding | Potency, µM (doses to about 57.1 µM), for inactives: at the top dose activity, negative = inhibition, most hits filed as inhibitors | 0.66% of 230,000 active | AID 485360; note: potency is the fitted concentration of half-maximal effect; % is set by controls: 0 for no effect and ±100 for the full control effect; nearly all actives have a fitted effect of over 60% in size
#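 L3MBTL1 50 nM + b-AHA-H3(1-15)K9me1 75 nM, 30 min RT; compound added, 30 min RT; streptavidin donor/Ni-chelate acceptor beads 10 ug/mL each final, 30 min RT dark; AlphaScreen read.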
# JMJD2A Tudor: blocks the human JMJD2A Tudor domain. 4.4% of 390,000 active. Potency, µM (doses to about 114 µM), without a hit: top-dose activity change, negative = inhibition, usual class: inhibitors. AlphaScreen JMJD2A-Tudor / H3K4me3 peptide binding. O75164; note: potency is the fitted concentration of half-maximal effect; % is set by controls: 0 for no effect and ±100 for the full control effect; nearly all actives have a fitted effect of over 50% in size
# G9a block: G9a (human) methyltransferase inhibition | Q96KQ7 | G9a H3K9 monomethylation, AlphaScreen, 2 h | Potency, µM (series often up to 102 µM), for inactives: top-dose activity, negative = inhibition, actives largely listed as inhibitors | 8.8% of 350,000 active | AID 504332; note: potency is the fitted concentration of half-maximal effect; % is set by controls: 0 for no effect and ±100 for the full control effect; nearly all actives have a fitted effect of over 75% in size
# Target sequence (Q96KQ7 913-1193 limits assumed): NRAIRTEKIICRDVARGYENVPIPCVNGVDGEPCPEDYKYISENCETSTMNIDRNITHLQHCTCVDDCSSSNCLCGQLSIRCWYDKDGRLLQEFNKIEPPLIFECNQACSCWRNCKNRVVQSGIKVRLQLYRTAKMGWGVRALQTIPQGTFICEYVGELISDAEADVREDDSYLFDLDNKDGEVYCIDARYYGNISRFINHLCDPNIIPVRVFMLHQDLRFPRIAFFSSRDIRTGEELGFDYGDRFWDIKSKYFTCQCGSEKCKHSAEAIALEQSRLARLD
#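 Step 1: enzyme (final 20 nM) with compound, 15 min RT. Step 2: substrate peptide 500 nM and SAM 20 uM, 2 h RT. Step 3: anti-H3K9me1 antibody and AlphaScreen beads, 10 min, then plate read.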
# HP1b chromo inh: HP1-beta chromodomain-methylated histone interaction inhibition; AlphaScreen HP1-beta / biotin-H3K9me3 peptide binding; Potency, µM (doses to about 114 µM), without a hit: top-dose activity change, negative = inhibition, hits mostly inhibitors; 0.56% of 390,000 active; AID 540317; note: potency is the fitted concentration of half-maximal effect; nearly all actives have a fitted effect of over 70% in size
#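 AlphaScreen: HP1-beta (50 nM) preformed 30 min with biotin-H3(1-18)K9me3 peptide (50 nM) in PBS pH 7.4, 0.01% Tween-20. Compound added for 30 min at RT, then streptavidin donor/nickel chelate acceptor beads (10 ug/mL) for 30 min.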
# BAZ2B block: BAZ2B (human) inhibition. Q9UIF8. AlphaScreen BAZ2B-H3K14Ac peptide displacement. Potency, µM (series often up to 114 µM), for the others: at the highest dose activity change, negative = inhibition, actives largely listed as inhibitors. 4.4% of 360,000 active; note: potency is the fitted concentration of half-maximal effect; % is set by controls: 0 for no effect and ±100 for the full control effect; nearly all actives have a fitted effect of over 60% in size
#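 Complex of BAZ2B and biotin-H3K14Ac (50 nM apiece) forms over 30 min at RT, then faces library compounds up to 110 uM for another 30 min; AlphaScreen beads added, 20 min dark incubation, luminescence read.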
# Starred values were filed as active, the others as inactive; ? = inconclusive; / = no result shown; ! = not confirmed by another sample; [ ] = another dose, or the depositor's remark. Unless noted, calls come from the whole dose curve; as a rule, active = well fitted inhibition curve with a large enough effect; inconclusive = small, poorly fitted or top-dose-only effect; inactive = no such curve, though single readings can be large or run the other way.
SMILES,PI5P4Ka inh,L3MBTL1 inh,JMJD2A Tudor,G9a block,HP1b chromo inh,BAZ2B block
CC(C)Oc1ccc(C(=O)N2CC(=O)Nc3ccc(F)cc3C2c2ccc(F)cc2)cc1 (stereo not drawn),/,/,-31.7%,-9.4%[59 µM],0.9%,-18.6%
Cc1ccc(-n2nc(CO)c(C(=O)NCc3cccnc3)n2)cc1,/,/,-11.6%,7.4%[59 µM],26.8%,-8.3%
COC(=O)C1=C(C)NC(=O)/C1=C\c1cc(C)n(-c2ccccc2)c1C,0.2,/,?,39.8µM*,-14.7%,?
Cc1ccc(CN2CCCn3nc(C(=O)NCCc4ccccc4Cl)cc3C2=O)cc1,/,/,5.0%,2.3%[12.7 µM],25.8%,-2.3%
CCn1c(Cc2ccccc2)n[nH]c1=S,0.5,/,?,?,31.2%,-18.0%
CC(C)CCSc1cc(NCCO)c([N+](=O)[O-])c2nonc12,0.0,-8.0%,-30.8%,50.1µM*,21.7%,-33.4%
COc1cccc(-c2cncnc2NCc2cccc(C)c2)c1,/,/,/,2.3%[0.501 µM],/,/
Cn1cc(CCNC(=O)CC2C(=O)NCCN2Cc2cccc(Oc3ccccc3)c2)cn1 (stereo not drawn),-18.9,-5.6%,?,35.5µM*,27.2%,-32.7%
Cc1ccc(-c2csc(Nc3ccc(C(=O)O)cc3)[n+]2Cc2ccccc2)cc1,-0.2,-2.1%,39.8µM*,15.1%,-26.1%,-37.8%
CC(C)C(NC(=O)OCc1ccccc1)C(=O)OCC(=O)NCc1ccco1 (stereo not drawn),?,?,56.2µM*,-20.6%[59 µM],-16.2%,50.1µM*
CN1CCN(CCCN2c3ccccc3Sc3ccc(Cl)cc32)CC1,9.3,?,44.7µM*,15.8µM*!,?,20µM*
CN(Cc1ccccc1)S(=O)(=O)c1nnc(NC(=O)c2ccccc2Cl)s1,/,/,-12.5%,4.5%[59 µM],43.8%,-3.0%
Cc1cccc(N=Cc2[nH]c3ccc(Br)c(Cl)c3c2O)c1,-24.6,-10.8%,?,10µM*,?,-13.4%
COc1cccc(OCc2nnc(SCC(=O)N3c4ccccc4Sc4ccc(Cl)cc43)o2)c1,8.2,5.4%,8.0%,28.2µM*,-17.0%,-5.7%
COC(=O)c1ccc(NC(=O)CC2C(=O)N(c3cccc(F)c3)C(=O)N2CC(C)C)cc1 (stereo not drawn),/,/,-14.2%,-10.8%[59 µM],4.6%,-10.5%
COc1ccc(CNC(=O)c2ccc3c(c2)CCN3S(=O)(=O)c2ccc(Cl)cc2)cc1,/,/,-12.3%,3.9%[59 µM],52.8%,-2.1%
COc1cc(/C=N/Nc2ccc(C(F)(F)F)cn2)cc(OC)c1O,0.4,-6.5%,-8.5%,39.8µM*,-2.3%,-18.1%
CC(C)CN1CC[C@@]2(CCCN(C(=O)c3ccco3)C2)C1,/,/,/,2.5%[12.7 µM],/,/
Cn1c(=O)n(C)c2cc(NS(=O)(=O)c3ccccc3)c(NCc3ccccc3)cc21,/,/,?,11.2µM*,?,50.1µM*
Cc1ccc(C(=O)NCC(=O)OCC(=O)NC(C)C2CC3CCC2C3)cc1 (stereo not drawn),12.7,2.8%,-11.0%,28.2µM*,28.4%,16.0%
COc1cccc(-c2nnc(SCC(=O)N(C)c3ccccc3)o2)c1,/,/,-7.9%,-14.4%[59 µM],43.9%,-0.3%
CCOC(=O)C1=C(C)N(CCCC(=O)O)C(=O)NC1c1ccccc1OS(=O)(=O)c1ccc([N+](=O)[O-])cc1 (stereo not drawn),?,/,-20.7%,/,19.2%,/
COc1cccc(-c2nc(N3CCN(c4ccccc4)CC3)c3ccccc3n2)c1O,-4.4,-1.2%,?,-48.0%[59 µM],?,-38.6%
COc1ccc(-c2nc(S(=O)(=O)c3ccccc3)c(N3CCN(C)CC3)o2)cc1,2.1,/,/,/,/,/
COC(=O)C1=C(C)NC(=O)/C1=C\c1cc(C)n(-c2cc(C)cc(C)c2)c1C,-16.4,/,56.2µM*,-14.7%[12.7 µM],-59.6%,44.7µM*
SMILES,PI5P4Ka inh,L3MBTL1 inh,JMJD2A Tudor,G9a block,HP1b chromo inh,BAZ2B block
Cc1cc(NC(=O)CSc2nc3ccsc3c(=O)n2Cc2ccccn2)n[nH]1,/,-4.6%,-35.8%,102.2%[59 µM],18.0%,79.4µM*
CCSc1oc(-c2ccco2)nc1S(=O)(=O)c1ccc(C)cc1,-19.8,/,-12.6%,25.1µM*,28.9%,-30.7%
O=[N+]([O-])c1ccccc1/C=N/N1CCN(Cc2ccccc2)CC1,8.9,?,25.1µM*,39.8µM*,?,28.2µM*
COc1ccc(NC(=O)CNS(=O)(=O)c2ccc(Cl)cc2)cc1,-3.7,-24.8%,-10.3%,?,10.5%,2.7%
Cc1cccn2c(=O)c3cc(C(=O)NCc4ccccc4Cl)sc3nc12,/,/,-11.3%,2.5%[59 µM],27.8%,11.0%
Cc1cc(C)nc(SCC(=O)Nc2ncc(C(F)(F)F)cc2Cl)n1,0.5,12.7%,-8.4%,8.9%[59 µM],5.3%,-1.7%
CCOc1ccc(NC(=O)N2CCOc3ccccc32)cc1,/,/,-14.1%,-17.2%[59 µM],33.3%,-9.5%
COc1cc(C2c3c([nH]c(=O)[nH]c3=O)Nc3ccc4ccccc4c32)cc(OC)c1OC (stereo not drawn),-20.6,/,?,?,70.8µM*,56.2µM*
O=C1C(Cl)=C(N2CCC(C(=O)O)CC2)C(=O)c2ccccc21,?,-25.6%,-25.8%,50.1µM*,-2.6%,?
Cc1ccc(NC(=O)c2cc(N3C(=O)C=CC3=O)ccc2N2CCOCC2)cc1Cl,-76.5*,-7.5%,20µM*,1.58µM*,?,50.1µM*
COc1c(Br)cc(/C=N/n2c(-c3ccccc3)n[nH]c2=S)c(O)c1Br,-55.1*,9.6%,?,/,-15.6%,-8.7%
CCCCCn1c(=O)[nH]c2cc(C(=O)NCc3ccccn3)ccc2c1=O,?,3.0%,?,39.8µM*,11.2%,79.4µM*
O=C(c1cccc([N+](=O)[O-])c1)N1CCN(c2ccc(Nc3ccccc3)nn2)CC1,/,/,-26.0%,0.5%[59 µM],2.0%,-19.3%
CCC(=O)Nc1ccc(N2CCC(C)CC2)cc1,-8.8,-15.9%,-16.1%,8.91µM*,25.2%,-6.8%
COc1ccc(NC(=O)Nc2c(C)n(C)n(-c3ccccc3)c2=O)cc1OC,3.2,/,-8.3%,3.1%,14.1%,-12.8%
